D2 PAM-1 – D2 dopamine receptor (human) potentiation | 340,000 tested, 0.34% active | AID 485347 | HEK293 T-REx D2, calcium flux, EC20 dopamine potentiation | potentiation, % at 10 µM;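 active = potentiation over 3 SD above the plate norm, cut at about 30% in these data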; note: 0% is about no effect
Target sequence (P14416 whole entry, looked up): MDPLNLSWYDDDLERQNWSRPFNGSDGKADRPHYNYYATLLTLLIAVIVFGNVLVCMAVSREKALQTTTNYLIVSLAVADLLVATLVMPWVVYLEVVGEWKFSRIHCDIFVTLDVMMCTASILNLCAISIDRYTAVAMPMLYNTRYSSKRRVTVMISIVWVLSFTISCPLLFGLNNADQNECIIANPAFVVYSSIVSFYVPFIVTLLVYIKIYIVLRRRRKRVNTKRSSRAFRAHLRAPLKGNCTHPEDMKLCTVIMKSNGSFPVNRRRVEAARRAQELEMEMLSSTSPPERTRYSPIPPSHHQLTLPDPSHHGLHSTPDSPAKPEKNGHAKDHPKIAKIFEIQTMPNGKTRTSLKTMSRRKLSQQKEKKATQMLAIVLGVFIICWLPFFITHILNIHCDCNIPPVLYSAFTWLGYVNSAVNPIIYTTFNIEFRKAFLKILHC
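Potentiation of an EC20 dopamine calcium response measured kinetically over 180 s, after a preceding 180 s compound-only read flagging agonists. Cells: inducible Hek293 Trex D2 line, 4000/well, cultured overnight at 30 C before dye loading.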
D2 ag-1 – agonists of human D2 dopamine receptor (beta-arrestin) | P14416 | DiscoveRx PathHunter D2 beta-arrestin, luminescence, 90 min; 100% = 57 uM dopamine signal | activation, % (concentration not given with the values) | 360,000 tested, 0.084% active; in the data active = activation above about 40%
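Agonist mode: compounds alone added to overnight-plated D2 PathHunter cells for 90 min at 37 C, with 57 uM final dopamine (EC100) defining full response. Beta-arrestin recruitment detected by chemiluminescent reagent, read after 1 h at ambient temperature.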
D2 PAM-2 – potentiates the human D2 dopamine receptor allosterically | 360,000 tested, 0.23% active | AID 624464 | potentiation, % (test concentration not listed) | DiscoveRx D2 beta-arrestin cells, luminescence, 90 min; 100% = 57 uM dopamine signal | P14416; in the data active = potentiation above about 50%
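D2 cells co-treated with compound plus 50 nM dopamine (EC20) for 90 min at 37 deg C to detect potentiation. Beta-arrestin recruitment was read as enzyme-fragment luminescence after 1 h at ambient temperature. Full response was set by 57 uM dopamine.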
D2 antag – D2 dopamine receptor (human) antagonism; P14416; HEK293 TREx D2 cells, calcium flux, dopamine EC80; inhibition, % at 10 µM; 340,000 tested, 2% active; in the data active = inhibition above about 30%; inactive = below that, where a call was filed; note: 0% is about no effect
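Compounds are added to dye-loaded, induced HEK293 T-REx cells coupled to calcium release via D2; after a 3 min kinetic read an EC80 dopamine stimulus is given and fluorescence is recorded for 3 more min.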
D2 ag-2 – activates the human D2 dopamine receptor; HEK293 T-REx D2 cells, calcium flux agonist mode; AID 485358; activation, % at 2 µM; 340,000 tested, 0.53% active; P14416;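 active = activation over 3 SD above normal in the single-dose calcium agonist read, cut at about 30% in these data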; note: 0% is about no effect
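Agonism is scored from calcium flux in a force-coupled, inducible HEK293 cell line expressing D2, read kinetically for 180 s after compound addition against dopamine controls.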
* = called active by the depositor; ? = inconclusive; / = not tested or not shown. This is a sample that favours compounds with a hit; in the whole collection about 2.4% have one here.

SMILES | D2 PAM-1 | D2 ag-1 | D2 PAM-2 | D2 antag | D2 ag-2
CN1C(=O)c2oc3ccccc3c(=O)c2C1c1cccnc1 (configuration not stated) | / | -2 | -7 | / | /
CC(CN(C)C)CN1c2ccccc2CCc2ccccc21 (configuration not stated) | -24 | -8 | -5 | 73* | 4
COc1ccc(-c2noc(CN(C(=O)c3cc(OC)c(OC)cc3OC)C(C)C)n2)cc1 | 5 | / | / | / | 0
Cc1ccc(S(=O)(=O)N2C[C@H]3N(C(=O)OC(C)C)N(C(=O)OC(C)C)C[C@H](OC(=O)Nc4c(C)noc4C)[C@@]3(O)C2)cc1 | / | -9 | 0 | / | /
CC(C)C1Nc2ccc(S(N)(=O)=O)cc2C2C=CCC21 (configuration not stated) | 2 | 5 | 52* | 16 | 1
Cc1ccc(C(=O)Nc2c(C(=O)N3CCOCC3)cnn2-c2ccccc2)cc1 | 33* | -3 | -8 | -31 | -1
CCOc1ccc(C2c3c(-c4ccc(C)cc4)n[nH]c3C(=O)N2c2ccc(Cl)cc2)cc1 (configuration not stated) | 15 | / | / | / | 1
Cc1cccc(NS(=O)(=O)c2ccc(-c3ccc(=O)[nH]n3)o2)c1 | / | 4 | -4 | / | /
COc1cc(/C=N/NC(=O)CC2(C)OCCCO2)ccc1OCc1ccc(Cl)cc1Cl | -6 | -1 | -3 | 31* | 0
O=[N+]([O-])c1nn(-c2ccc3c(c2)OCCO3)n(O)c1=NCc1ccccc1Cl | -2 | 12 | 54* | 24 | 0
N/C(=N\OC(=O)c1ccc(Br)cc1)c1cccc([N+](=O)[O-])c1 | -2 | 6 | ? | -12 | 0
Cc1c(CNC2CCCCC2)c(C(=O)O)c(C)n1Cc1c(F)cccc1Cl | -2 | / | / | / | /
Cc1cc(SCC(=O)N/N=C/c2ccc(O)c(O)c2O)c(C)cc1Br | -2 | ? | 57* | -14 | -1
Cc1ccc(NC(=O)C2CCCN(c3ncnc4c3nc3n4CCCCC3)C2)cc1Cl (configuration not stated) | -9 | -2 | -15 | 33* | 0
O=C(NC12CC3CC(CC(C3)C1)C2)C1CCCN1C(=O)NC1CCCCC1 (configuration not stated) | 14 | -2 | -6 | -12 | 1
Sc1nnc(-c2ccc(Cl)cc2)n1Cc1ccccc1 | -1 | 2 | -16 | 39* | 0
CC(=O)N1CCc2cc(S(=O)(=O)NC(CC(C)C)C(=O)NCc3ccccc3Cl)ccc21 (configuration not stated) | 2 | / | / | / | -2
CC(O)(CS(=O)(=O)c1ccc(Br)cc1)c1ccccc1 (configuration not stated) | -8 | 7 | 4 | 31* | 0
CN(C)c1ccc(N/C=C/C(=O)C(C)(C)C)cc1 | -6 | 9 | 66* | -7 | 0
Cc1c(C(=O)Nc2ccccc2F)sc2ncnc(N(C)C3CCCCC3)c12 | -12 | / | / | / | 0
Cc1ccccc1C(=O)Nc1cccc(C(=O)Nc2ccccc2C(=O)O)c1 | 33* | 3 | 18 | 2 | 0
COc1ccc(NC(=O)Cc2ccccc2)cc1 | 10 | -4 | -4 | -10 | 1
CCC1=Nc2cc(C(=O)NCCCN3CCN(C)CC3)ccc2Sc2ccccc21 | 14 | -4 | -16 | 5 | -1
O=C1CC(c2ccco2)CC(O)=C1C=NCCN1CCN(C2CC(=O)N(c3ccccc3)C2=O)CC1 (configuration not stated) | 47* | 1 | -1 | -8 | 0
COc1cc(NC(=O)Cn2cnc(S(=O)(=O)N3CCOCC3)c2)cc(OC)c1OC | -7 | -2 | -28 | 45* | -1
SMILES | D2 PAM-1 | D2 ag-1 | D2 PAM-2 | D2 antag | D2 ag-2
COc1ccc(O)c(CNn2c(-c3ccc(Br)cc3)nc3ccccc3c2=O)c1 | 3 | -3 | 8 | 50* | -2
CCCCNc1c(-c2ccc(SC3CCCCC3)c(OC)c2)nc2ccc(C)cn12 | / | 7 | 2 | / | /
CN1CCN(S(=O)(=O)c2ccc(Oc3ccc(Br)cc3F)nc2)CC1 | 4 | -1 | 1 | 34* | -1
O=C(CC1SC(=O)N(c2ccccc2)C1=O)Nc1ccc(Br)cc1 (configuration not stated) | -3 | -7 | -16 | -3 | 0
CC1OC(OC2C(OC3C(O[C@H]4CC[C@]5(C)C6C=C[C@]78OC[C@@]9(CC[C@@H](C)[C@H](C)C97)[C@H](O)C[C@@]8(C)[C@]6(C)CC[C@H]5C4(C)C)OC(C)C(O)C3O)OC(CO)C(O)C2O)C(O)C(O)C1O (some centres not stated) | -14 | / | / | 32* | 43*
C/C(=N\NC(=O)c1ccc(C)cc1C)c1ccc2c(c1)Nc1ccccc1S2 | -2 | ? | 78* | 0 | 1
CC(NC(=O)c1ccc2c(c1)OCO2)C(c1cccs1)N1CCOCC1 (configuration not stated) | 12 | 0 | -9 | 0 | 1
O=C1CCCN1c1ncc(S(=O)(=O)c2ccc([N+](=O)[O-])cc2)s1 | 5 | ? | 54* | -12 | 1
CCCCNC1=CC(=O)C(=O)c2ccccc21 | 9 | 51* | -8 | 3 | 1
CC(=O)c1ccccc1OCCCOc1cccc2cccnc12 | / | 4 | 77* | / | /
O=C(/C=C/c1ccccc1)NC1CC2CCCC(C1)N2Cc1ccccc1 (configuration not stated) | -23 | / | / | 88* | 1
O=C(Cn1nnc(-c2ccccc2NC(=O)c2ccccc2F)n1)NCc1ccco1 | 0 | 0 | 9 | 33* | 1
C#Cc1ccc(CN2CCN(CCCc3ccccc3)C(CCO)C2)cc1 (configuration not stated) | -19 | 1 | -26 | 75* | 0
CC(C)(C)CC(=O)Nc1nnc(SCC(=O)NC2CCCCC2)s1 | 1 | -3 | -4 | -4 | 2
COc1ccc2nc(NC(=O)Nc3ccccc3)sc2c1 | -4 | 2 | -6 | 24 | 2
COc1ccc(NS(=O)(=O)c2ccc(C)c(C(=O)NC3CCN(Cc4ccccc4)CC3)c2)cc1 | -24 | -3 | -44 | 26 | 0
COc1ccccc1NC(=O)Cn1c(=O)n(Cc2nc(-c3ccccc3)no2)c(=O)c2ccccc21 | 3 | / | / | / | 1
COc1cc2c(cc1OC)C(c1cc(OC)c(O)c(OC)c1)CC(=O)N2 (configuration not stated) | 6 | / | / | / | 1
CCN(C(=O)c1cn(CC)c(=O)c2cc(OC)c(OC)cc12)c1ccccc1F | 10 | / | / | / | -1
CC(=O)c1cccc(-n2c(=O)c3c4c(sc3n(CC(=O)c3ccc(Cl)cc3)c2=O)CN(C(C)=O)CC4)c1 | -3 | / | / | / | 1
CN1CCN(S(=O)(=O)c2cccc(C(=O)Oc3ccc(C(C)(C)C)cc3)c2)CC1 | 5 | -1 | -7 | 34* | 1
CCN(CC)c1ccc(NC(=O)CN2CCN(c3ccccc3OC)CC2)cc1 | -7 | / | / | / | -6
CCC(CC)C(=O)N(c1ccc(F)cc1)C1C=CS(=O)(=O)C1 (configuration not stated) | 1 | 2 | -7 | 73* | 1

Screens from PubChem BioAssay.
